# Laboratory results: PubChem BioAssay (NCI)
# Several values for one entry are separate records, joined by “and”; a condition that tells them apart may be missing. Identical values can stand only once. Compounds without any hit were thinned out: in the full panel of roughly 83,000, 20% have a hit.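 Values shown are percent growth following 48 h exposure of cells in 96-well plates to a single concentration of compound; below 10 was considered active.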 Activity calls are given as the source filed them.
# Test system: IGROV1 ovarian
# Assay: NCI-60 one-dose screen, 48 h (100 = growth as untreated, 0 = no growth, -100 = all killed)
# Conditions: 10 µM
# Description: Growth inhibition of the IGROV1 human tumor cell line is measured as a screen for anti-cancer activity. Cells are grown in 96 well plates and exposed to the test compound for 48 hours. Compounds are tested at a single concentration, which is 10^-5 M for most compounds. The reported endpoint is percent growth (GI% or GIPRCNT), where numbers from 0 - 100% represent growth inhibition, and numbers from -100% - 0 represent cell death. For example, a value of 40 represents 60% growth inhibition. A value of 0 means no net growth occurred over the course of the experiment. A value of -40 indicates 40% of cells at the beginning of the experiment died by the end of the experiment. A value of -100 means all cells are dead at the end of the experiment.
# NCI-60 Human Tumor Cell Lines Screen was performed using the standard one-dose NCI protocol, which is described in more detail at https://dtp.cancer.gov/discovery_development/nci-60/default.htm.
# Compounds with GIPRCNT values below 10 were considered active. Activity score was based on GIPRCNT using the following formula: […]
# Score is 0 for GIPRCNT values of 100 or above, 50 for GIPRCNT values of 0, and 100 for GIPRCNT values of -100.
row,Structure (SMILES),growth
1,O=C(O)CCCc1ccc(N(CCCl)CCCl)cc1,80.2% (inactive)

# Same assay, conditions: 10 µM unless noted
row,Structure (SMILES),growth
1,C/C(=C(\c1ccc(OCCN2CCOCC2)cc1)c1ccc(OC(=O)Cc2ccccc2)cc1)c1ccc(Cl)cc1,106% (inactive)
2,CCN(CC)CCn1c(=O)n(C)c2ccccc21,109% (inactive)
3,O=C1CCCCC1CN1CCCCC1 (stereo not given),93.9% (inactive)
4,C[C@@H]1C/C=C\C(=O)O[C@H](/C=C/C#C/C=C/C(C)(C)[C@@H](O)c2cccc(O)c2Br)[C@@H](C)/C=C/[C@H](C)C[C@H](OC(N)=O)C1,48.6% (inactive)
5,CN1CCN(c2ccc(Cl)cc2)CC1,68% (inactive)
6,O=C1c2ccccc2C(=O)N1N1CC1c1ccccc1 (stereo not given),95.4% (inactive)
7,NC(=O)Oc1cc(OC(N)=O)cc(N(CCCl)CCCl)c1,91.2% (inactive)
8,COc1cc(C=C2C(=O)NC(=O)NC2=O)ccc1O,105% (inactive)
9,CN(C)c1ccc(N)cc1,94.5% (inactive) and 61.8% (inactive)
10,CCCC(C)SP(=S)(SC(C)CCC)SC(C)CCC (stereo not given),109% (inactive)
11,CC1=CC(=Nc2ccc(N(CCCl)CCCl)cc2)C=C(C)C1=O,21% (inactive)
12,CC(=O)c1cccc(S(=O)(=O)F)c1,103% (inactive)
13,CC[CH2][Sn]([Cl])([Cl])[CH2]CC.Oc1ccccc1C=NCCN=Cc1ccccc1O,74.1% (inactive) and 61.9% (inactive)
14,CC(=O)Cc1ccc2c(c1)OCO2,111% (inactive)
15,CC[C@H](C)[C@H](NC(=O)[C@H]1CCCCN1C)C(=O)N(C)[C@H](CCc1nc(C(=O)N[C@@H](Cc2ccccc2)C[C@H](C)C(=O)O)cs1)C(C)C,41.5% (inactive)
16,CCN1C(=O)NC(=O)C(C)(N2C(=O)c3c(F)c(F)c(F)c(F)c3C2=O)C1=O (stereo not given),-58.8% (active)
17,C=CC[PH+](c1ccccc1)c1ccccc1.C=CC[PH+](c1ccccc1)c1ccccc1.[Pt+2].[S-]c1ncccn1.[S-]c1ncccn1,16.3% (inactive)
18,C(=NC1CCCCC1)=NC1CCCCC1,108% (inactive) and 88.4% (inactive)
19,C[C@]12CCc3sc(Nc4ccc(O)cc4)nc3C1=CC[C@@H]1[C@@H]2CC[C@]2(C)C(=O)CC[C@@H]12,13.1% (inactive)

row,Structure (SMILES),growth
1,O=C(O)c1ccccc1N(CCO)CCCl,88.6% (inactive)
2,O=C(CCCN1CCC2(CC1)C(=O)NCN2c1ccccc1)c1ccc(F)cc1,73.6% (inactive) and 29% (inactive)
3,Cc1ccc(N2CCN(CCC#N)CC2)cc1,95.5% (inactive)
4,Cc1cc(N)ccc1N,108% (inactive)
5,O=S1(=O)OCCO1,106% (inactive)
6,N#CCCc1ccccc1,103% (inactive)
7,C[C@]12CCc3nc(-c4ccc(O)c(O)c4)sc3C1=CC[C@@H]1[C@@H]2CC[C@]2(C)C(=O)CC[C@@H]12,38.6% (inactive)
8,CCCCOCCOP(=O)(OCCOCCCC)OCCOCCCC,119% (inactive)
9,O=C(O)C1C(C(=O)O)C2(Cl)C(Cl)=C(Cl)C1(Cl)C2(Cl)Cl (stereo not given),109% (inactive) and 118% (inactive)
10,CCCCCCCCCCCCCCCC[n+]1ccccc1,-73% (active) and -60.1% (active)
11,O=C(Cc1ccccc1)NC(O)C(Cl)(Cl)Cl (stereo not given),115% (inactive)
12,Cc1c2ccncc2c(C)c2c1[nH]c1ccccc12,-66.2% (active)
13,Cc1ccc(S(=O)(=O)n2cc([C@@]3(O)C[C@H](CSC#N)OC3=O)c3ccccc32)cc1,71.6% (inactive)
14,CCCC1CCCCC12C(=O)NC(=O)NC2=O (stereo not given),111% (inactive)
15,Nc1c(Cl)c(Cl)nc(C(=O)O)c1Cl,29.9% (inactive)
16,N#CCC(=O)c1ccccc1,104% (inactive)
17,CC1(C)N=C(N)N=C(N)N1c1ccc(CCC(=O)Nc2ccc(S(=O)(=O)F)cc2)cc1,25.8% (inactive)
18,COc1cc(-c2ccc(N)c(OC)c2)ccc1N,120% (inactive)
19,OCCN=Cc1c[nH]c2ccccc12,104% (inactive)

# Same assay, conditions: 75 µM
row,Structure (SMILES),growth
1,O=C(O)CCCc1ccc(N(CCCl)CCCl)cc1,50.9% (inactive)
